# Laboratory results as given in the supplement of paper PMC6555819.
# Test system: VDR:RXRa (NR concentration 270 nM, RXRa partner concentration 90 nM)
# Assay: PBM binding z-score (relative to random genomic background probes); higher = stronger binding; sequences stand for … in GC…GCGATTGACAGCGTAGAATGAAGG
# Procedure: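 Protein-binding microarray (Agilent 4x180K custom design, double-stranded 60-nt probes: 5' GC cap, 34-nt variable region, 24-nt constant primer region; full probe sequence given). Purified or IVT nuclear receptor:RXRα heterodimers (3:1 NR:RXRα, mostly 270:90 nM) or homodimers were incubated for 1 h in PBS with 2% milk and no ligand, then detected with Alexa488 antibodies. Fluorescence from o1-orientation probes (~5 replicates averaged) was converted to z-scores against 500 random hg19 background probes. Variable regions are seed direct-repeat (DR0–DR5) sites, all their single-nucleotide variants and half-site ablations.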
row,Sequence,PBM binding z-score
1,CCTTACGGGTCACGCGGTTATAGCACGACGAGCG,4.4
2,TCTTGTAGATCAAGCAGCTTAAGAAAGCCTGAGT,0.0668
3,CGATCGAGGGCATGAGTTGATAGCAAATGCCGAT,0.973
4,TCGAGTAGGTTAGCCGGGGCATTCAGCCAACATA,2.46
5,GCTGCTAGGTCAACTGATCGTCAGCTAAAGCTCG,1.13
6,ATCTCTAGGTAAATATAGTTCAGTGAATGCAAAT,1.44
7,GGAACGAGGGCACTCGAGTTGATAGCATGGCGAT,2.64
8,TCATGTAGGTAAATGCTAGGTGAAAGTCCGATCT,0.587
9,CCTACTAGGCCACGAAAGGTCATTGATTCAGTGA,4.42
10,TATACAGGGTCAACGGCCAGAGTACGAATGTCGA,4.6
11,TCATATAGGTAAACAGGTGCAAGTCCGTAAGTTA,3.49
12,CCTAGCAGGCCAATCTGGGTCGCTCAAGGCTTGA,0.301
13,TCTCGGAGGACACGAAGGTCGGAGCTTTCCAGAG,0.528
14,TTATATAGGTAAAAGGTGAAAGTCGGTGTGGTAA,1.4
15,CCTAGCAGGCCAATCTGTGTCACTCAAGGCTTGA,-0.331
16,TCTTGTAAATCAAAGGTTAAGAAAGCCGAAGCCT,1.07
17,CAAACTAGGTCCAGAGGTCAAAGTCCGCTTCCCG,5.14
18,CCGACTGGGGCAAAGGATACCATACTCAGTACGA,-0.368
19,ATCACTAGGTAACCAAGTTCAGTGAATGCCGAAC,3.92
20,GGAACGAGGGCACGTTGATAGCAGAGTTTGATGG,0.909

row,Sequence,PBM binding z-score
1,TAGCCTAGGTCAGAACGGGCCAGTATACGCTATA,0.299
2,CCGAGTTGGTCAGGAGGTCACACACCGGATATGA,4.19
3,CCTAGTTGGTCAGGAGGACACACACCGGATATGA,0.204
4,CCTATTATTTGACCATAAGGGCAACCGAAGCTCG,1.28
5,AGAATGAGGTTACGAAAGATCAGGGAAACGCTTG,1.52
6,TTACCAAGGTGAGAGGTCGTTGATGCACGCCTTG,2.25
7,CCAGACAGGCGAAAGGTAACTCAGTCTGGTACGC,-0.255
8,TCCAGTTGGTCAAAGGTCACACACTCGAAATGCG,5.31
9,TAGCCTAGGTCATTCAGGGGCCAGTATAGAAAGC,3.26
10,GCTGCTAGGTCAACGGATGGTCAGCTAAAGCTCG,0.92
11,AGAACGAGGACAATGAGTTGATAGCACGGGTGGC,1.75
12,ATCTAAAGGTCGTGAGGTGAGTATACAGAAAGGC,3.73
13,ATATGTAGGTTAAGGGGCATTCAGGTTGGTTCGC,2.2
14,TATACAGGGTCAAAGGCCAGTGTACGAATGTCGA,4.84
15,TCTAGCAGGCTAGAGGGTCACTCAAGAGGTACGG,1.38
16,CCTGCTAGGTCATTGGTCAGCTAAAGCAGCTCGC,2.1
17,CCTAGCAGGCCAAGCTGGGTCACTCAAGGCTTGA,0.17
18,CCTTGTTGGTCAGGAGGTCACACACCGGATATGA,3.79
19,ATCTCTAGGTAAAGTCCAGTGAAAGATCGATAGA,-0.12
20,ATCTGTAGGTTACATCCGGGTCATTCAGGCTATG,4.16
